Laboratory results from PubChem BioAssay (EPA / NIEHS).
Active and inactive are the calls of the source. How the source made its calls: active means hit-call score of the fitted dose curve at least 0.9, where 1 is the maximum; inactive means score below 0.9.

Tests used:
[1] = APR_HepG2_CellCycleArrest_24hr: Apredica 24-hour HepG2 Assay for Cell Cycle Arrest (AID 2282905); conditions: imaging, actives raise or lower the signal;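 further: cell cycle arrest scored as ratio of 2N to 4N nuclear DNA content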
How it was run: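 Step one: dose HepG2 with test compounds, 0.39–200 uM, 0.5% DMSO, 24 hr. Step two: fix, permeabilize, stain nuclei with Hoechst 33342. Step three: image six fields per well at 20x, quantify DNA content, fit bidirectionally relative to DMSO.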

[2] = APR_HepG2_NuclearSize_24hr: Apredica 24-hour HepG2 Assay for Nuclear Size (AID 2282907); conditions: high-content imaging, actives raise or lower the signal
How it was run: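 After fixation and permeabilization, 24-hr-treated HepG2 cells were stained with Hoechst 33342 and imaged on an ArrayScan (20x). Doses spanned 0.39–200 uM in duplicate. Nuclear diameter changes in either direction were fitted relative to 0.5% DMSO controls.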

[3] = APR_HepG2_CellLoss_24hr: Apredica 24-hour HepG2 Assay for Cell Loss (AID 2282908); conditions: high-content imaging;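 on AC50: fit in both directions so a hit may be cell loss or gain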
How it was run: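 Duplicate wells received compound at ten concentrations (0.39–200 uM; final DMSO 0.5% v/v). After fixation with formaldehyde, nuclei stained with Hoechst 33342 were imaged at 20x. Loss or gain of cell count was fitted relative to DMSO controls.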

[4] = APR_HepG2_MicrotubuleCSK_24hr: Apredica 24-hour HepG2 Assay for Microtubule CSK Stabilty (AID 2282909); conditions: HepG2 microtubule cytoskeleton imaging, actives raise or lower the signal
How it was run: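 Microtubule stability is scored from tubulin immunofluorescence in fixed HepG2 cells imaged at 20x. Cells receive ten compound concentrations up to 200 uM for 24 h; taxol and DMSO serve as positive and negative controls.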

[5] = APR_HepG2_MitoticArrest_24hr: Apredica 24-hour HepG2 Assay for Mitotic Arrest (AID 2282910); conditions: high-content imaging, actives raise or lower the signal
How it was run: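 Treatment lasted 24 hr in the human HepG2 line at 0.39–200 uM, solvent held at 0.5% DMSO. Fixed cells were stained with Hoechst 33342 and anti-phospho-histone H3, imaged at 20x, and analysed by gain- or loss-of-signal fitting against DMSO.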

[6] = APR_HepG2_MitoMembPot_24hr: Apredica 24-hour HepG2 Assay for Mitochondrial Membrane Potential (AID 2282911); conditions: imaging, actives raise or lower the signal
How it was run: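 HepG2, 24 hr dosing, 10 concentrations 0.39–200 uM, 0.5% DMSO final. Live-cell MitoTracker Red CMXRos 250 nM 30 min, then 3.7% formaldehyde fix. HCS fluorescence imaging, 20x; bidirectional fit vs DMSO baseline.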

[7] = APR_HepG2_MitoMass_24hr: Apredica 24-hour HepG2 Assay for Mitochondrial Mass (AID 2282912); conditions: high-content imaging, actives raise or lower the signal
How it was run: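 Readout: fluorescence of MitoTracker Red CMXRos (250 nM, added 30 min pre-fixation) in fixed HepG2 cells imaged by HCS. Exposure lasted 24 hr at 0.39–200 uM; increases and decreases were both fitted relative to DMSO.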

[8] = APR_HepG2_p53Act_24hr: Apredica 24-hour HepG2 Assay for p53 Activation (AID 2282913); conditions: high-content imaging, actives raise or lower the signal;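 further: p53 protein immunofluorescence averaged per cell in HepG2 with Hoechst nuclei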
How it was run: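 Read-out: Cy5 immunofluorescence for p53 in fixed, permeabilized HepG2, imaged by HCS with Hoechst-defined nuclei. Dosing was 24 hr at 0.39–200 uM in 0.5% DMSO. Curves were fitted bidirectionally relative to DMSO.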

[9] = APR_HepG2_CellCycleArrest_72hr: Apredica 72-hour HepG2 Assay for Cell Cycle Arrest (AID 2282914); conditions: high-content imaging, actives raise or lower the signal
How it was run: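 HepG2, 72 hr exposure, 10-point 0.39–200 uM, duplicate, 0.5% DMSO final. Fix 3.7% formaldehyde 30 min RT, Triton X-100 0.5%, Hoechst 33342 2 ug/mL. ArrayScan 20x, six fields/well; DNA content per nucleus; bidirectional fit vs DMSO.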

[10] = APR_HepG2_CellLoss_72hr: Apredica 72-hour HepG2 Assay for Cell Loss (AID 2282915); conditions: high-content imaging
How it was run: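 HepG2 cells were exposed for 72 hr to compounds at 0.39–200 uM (ten concentrations, duplicate) in 0.5% v/v final DMSO. Nuclei were stained with Hoechst 33342 after 3.7% formaldehyde fixation, imaged at 20x, and counted; fits bidirectional versus DMSO.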

[11] = APR_HepG2_P-H2AX_72hr: Apredica 72-hour HepG2 Assay for H2AX Phosphorylation (AID 2282916); conditions: imaging, actives raise or lower the signal;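 further: phospho-histone H2A.x immunostain intensity per cell marking DNA damage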
How it was run: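 Phospho-H2A.x imaging endpoint in HepG2 after 72 hr compound exposure (0.39–200 uM, duplicate wells). Activity derived by bidirectional curve fitting with DMSO as baseline.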

[12] = APR_HepG2_MitoMembPot_72hr: Apredica 72-hour HepG2 Assay for Mitochondrial Membrane Potential (AID 2282917); conditions: imaging, actives raise or lower the signal
How it was run: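 HepG2 cells exposed 72 h to compounds at 0.39–200 uM (0.5% v/v DMSO, duplicates); MitoTracker Red CMXRos 250 nM loaded 30 min before 3.7% formaldehyde fixation, imaged by HCS fluorescence. Bidirectional fit versus DMSO.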

[13] = APR_HepG2_MitoticArrest_72hr: Apredica 72-hour HepG2 Assay for Mitotic Arrest (AID 2282918); conditions: high-content imaging, actives raise or lower the signal
How it was run: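 HepG2, 72 hr exposure, 0.39–200 uM in duplicate, 0.5% v/v DMSO final. Formaldehyde-fixed, Triton-permeabilized, anti-phospho-histone H3/FITC plus Hoechst. ArrayScan imaging at 20x; curves fit bidirectionally against DMSO baseline.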

[14] = APR_HepG2_MicrotubuleCSK_72hr: Apredica 72-hour HepG2 Assay for Microtubule CSK Stabilty (AID 2282919); conditions: HepG2 microtubule cytoskeleton, high-content imaging, actives raise or lower the signal
How it was run: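 Ten-point dosing (0.39–200 uM, 0.5% DMSO) of HepG2 for 72 hr, with taxol as the cytoskeletal positive control. The cells were formaldehyde-fixed and then stained with alpha-tubulin/Cy5 and Hoechst. Imaging at 20x used a −2 um Z offset for tubulin.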

[15] = APR_HepG2_P-H2AX_24hr: Apredica 24-hour HepG2 Assay for H2AX Phosphorylation (AID 2282920); conditions: high-content imaging, actives raise or lower the signal
How it was run: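 HCS fluorescence imaging of phospho-H2A.x immunostain (with Hoechst 33342 nuclear counterstain) in HepG2 after 24 hr compound exposure; 10 concentrations, 0.39–200 uM, duplicate wells, 0.5% v/v DMSO. Gain or loss of signal fitted relative to DMSO baseline.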

[16] = APR_HepG2_StressKinase_24hr: Apredica 24-hour HepG2 Assay for Stress Kinase (AID 2282922); conditions: HepG2 stress kinase (phospho-c-Jun) imaging, actives raise or lower the signal
How it was run: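 After 24 hr compound treatment (up to 200 uM, final DMSO 0.5% v/v), HepG2 cells are fixed and multiplex-labeled; phospho-c-Jun intensity is captured by high-content fluorescence imaging and analyzed relative to DMSO.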

[17] = APR_HepG2_p53Act_72hr: Apredica 72-hour HepG2 Assay for p53 Activation (AID 2282923); conditions: high-content imaging, actives raise or lower the signal;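 further: average cellular p53 protein immunofluorescence intensity in HepG2 cells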
How it was run: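 Fixed-cell p53 staining (sheep primary, Cy5 secondary) measured by fluorescence imaging following 72 hr treatment at 0.39–200 uM in 0.5% DMSO; DMSO served as negative control and baseline.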

[18] = APR_HepG2_MitoMass_72hr: Apredica 72-hour HepG2 Assay for Mitochondrial Mass (AID 2282924); conditions: high-content imaging, actives raise or lower the signal;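 further: MitoTracker Red CMXRos stain intensity per cell imaged as mitochondrial mass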
How it was run: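 Steps: treat HepG2 72 hr (0.39–200 uM, duplicate wells); load MitoTracker Red CMXRos, 250 nM, 30 min; fix with 3.7% formaldehyde, permeabilise with 0.5% Triton X-100; capture images, nuclei via Hoechst 33342; fit bidirectionally against DMSO.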

[19] = APR_HepG2_NuclearSize_72hr: Apredica 72-hour HepG2 Assay for Nuclear Size (AID 2282925); conditions: high-content imaging, actives raise or lower the signal
How it was run: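 Compounds (0.39–200 uM, final DMSO 0.5%) were applied to HepG2 for 72 hr. Cells were then formaldehyde-fixed, permeabilized and labelled with Hoechst 33342. Nuclear diameter was quantified from six images per well.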

Measured: AC50

CC(=O)N1CCN(c2ccc(OC[C@H]3CO[C@](Cn4ccnc4)(c4ccc(Cl)cc4Cl)O3)cc2)CC1
active: [3] 28.6 µM | [4] 103 µM | [6] 118 µM | [10] 23.5 µM | [11] 32.3 µM | [13] 75.9 µM | [16] 74.9 µM | [17] 14.5 µM
inactive: all other assays above

CCCCCCCCOC(=O)c1cc(O)c(O)c(O)c1
inactive: [2] | [7] | [14] | [18] | [19]
active: [1] 14.8 µM | [3] 90 µM | [4] 171 µM | [5] 50.8 µM | [6] 13.5 µM | [8] 43.3 µM | [9] 8.95 µM | [10] 63.2 µM | [11] 5.88 µM | [12] 23.8 µM | [13] 68.3 µM | [15] 45.6 µM | [16] 52.1 µM | [17] 4.98 µM

Cc1cc(F)ccc1-c1cc(N2CC[C@@H](O)[C@H]2CO)ncc1N(C)C(=O)C(C)(C)c1cc(C(F)(F)F)cc(C(F)(F)F)c1
active: [8] 94 µM | [10] 64.7 µM | [11] 57.7 µM | [13] 74 µM | [15] 53.8 µM | [17] 65 µM
inactive: all other assays above

CN(C[C@@H](CC[N+]12CCC(C3CCCCC3)(CC1)CC2)c1ccc(Cl)c(Cl)c1)C(=O)c1cc(C(F)(F)F)cc(C(F)(F)F)c1
active: [3] 13.1 µM | [4] 34.3 µM | [5] 33.4 µM | [6] 1.27 µM | [7] 100 µM | [8] 18.3 µM | [10] 24.9 µM | [11] 31.8 µM | [12] 47.8 µM | [13] 36.3 µM | [14] 28.4 µM | [15] 35.1 µM | [17] 26.7 µM
inactive: [1] | [2] | [9] | [16] | [18] | [19]

O=c1[nH]sc2ccccc12
active: [3] 29 µM | [4] 38.2 µM | [5] 13.5 µM | [7] 15.7 µM | [8] 29.3 µM | [9] 21.4 µM | [10] 18.1 µM | [11] 46.1 µM | [12] 107 µM | [13] 9.46 µM | [15] 5.7 µM | [17] 48.5 µM | [18] 13.6 µM
inactive: [1] | [2] | [6] | [14] | [16] | [19]

Clc1ccccc1C(c1ccccc1)(c1ccccc1)n1ccnc1
inactive: [1] | [6] | [7] | [8] | [12] | [14] | [18]
active: [2] 72.3 µM | [3] 20.3 µM | [4] 30.7 µM | [5] 31.6 µM | [9] 13.8 µM | [10] 18.9 µM | [11] 25.8 µM | [13] 24.8 µM | [15] 79.4 µM | [16] 62 µM | [17] 29.8 µM | [19] 55.5 µM

CC1=CC(=O)/C(=C(/C)O)C(=O)O1
inactive: all assays above

CN1C(=O)N(c2ccccc2Br)Cc2cnc(Nc3ccc4c(c3)OCC(CO)O4)nc21 (configuration not stated)
inactive: [2] | [4] | [7] | [12] | [14] | [16] | [19]
active: [1] 8.95 µM | [3] 3.7 µM | [5] 2.93 µM | [6] 105 µM | [8] 4 µM | [9] 5.09 µM | [10] 6.32 µM | [11] 3.96 µM | [13] 2.57 µM | [15] 5.05 µM | [17] 4.04 µM | [18] 19.8 µM

O=C(O)Cn1c(=O)n(Cc2ccc(Br)cc2F)c(=O)c2ccc(Cl)cc21
inactive: all assays above

c1ccc2n[nH]nc2c1
inactive: all assays above

COc1ccc2cc(S(=O)(=O)N[C@H](CC(=O)N[C@H](Cc3ccc(CN4[C@H](C)CCC[C@@H]4C)cc3)C(=O)N(C)C(C)C)c3ccc4c(c3)OCO4)ccc2c1
inactive: [1] | [6] | [9] | [12] | [14] | [16] | [19]
active: [2] 28.7 µM | [3] 39.6 µM | [4] 7.6 µM | [5] 16 µM | [7] 12.7 µM | [8] 20.4 µM | [10] 25.3 µM | [11] 13.7 µM | [13] 11.1 µM | [15] 21.8 µM | [17] 10.7 µM | [18] 45 µM

CN(C)c1ccc(C(=C2C=CC(=[N+](C)C)C=C2)c2ccc(N(C)C)cc2)cc1
active: [1] 0.747 µM | [3] 6.05 µM | [4] 22 µM | [5] 4.66 µM | [6] 27.3 µM | [8] 2.93 µM | [9] 0.407 µM | [10] 3.23 µM | [11] 4.24 µM | [12] 0.384 µM | [13] 4.11 µM | [14] 12.4 µM | [15] 4.3 µM | [16] 6.59 µM | [17] 19.9 µM | [18] 0.0403 µM
inactive: [2] | [7] | [19]

NCc1cccc(C2CCN(C(=O)c3ccc(C#Cc4ccccc4F)o3)CC2)c1
inactive: [1] | [2] | [7] | [9] | [14] | [16] | [18]
active: [3] 17.7 µM | [4] 61.3 µM | [5] 18.6 µM | [6] 18.4 µM | [8] 16.4 µM | [10] 15.5 µM | [11] 17.7 µM | [12] 98.3 µM | [13] 17.2 µM | [15] 18.6 µM | [17] 11.4 µM | [19] 107 µM
